Reference: PubChem BioAssay (NCI)
This is part of a sample that, as a whole, favours compounds with a hit. Of some 79,000 tested, about 15% had one in any assay. Values without a mark were called inactive. Activity calls are given as the source filed them. No stated cut-off is given here; in the data, active means growth inhibition above about 70%; inactive means the rest.

Columns and labels:
[1] = NCI Yeast Anticancer Drug Screen. Data for the rad50 strain (AID 155);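 further: 0% = growth of vehicle-only cultures of the same strain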; settings: S. cerevisiae rad50 strain growth inhibition; at 50.0 µM; active compounds read high
In short: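 DNA repair mutant yeast, compound exposure, growth read-out; inhibition is taken relative to vehicle.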

[2] = NCI Yeast Anticancer Drug Screen. Data for the mec2-1 strain (AID 157); settings: S. cerevisiae mec2-1 strain, at 50.0 µM, active compounds read high
In short: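 Growth inhibition is read against vehicle-treated controls after compound exposure of the mec2-1 yeast strain, which is defective in DNA damage repair or cell cycle control.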

[3] = NCI Yeast Anticancer Drug Screen. Data for the sgs1 mgt1 strain (AID 161);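 further: 0% = growth of cultures given vehicle only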; settings: S. cerevisiae sgs1 mgt1 strain, at 50.0 µM, active compounds read high
In short: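 Compounds are added to genetically altered yeast, and growth is compared with cultures given vehicle alone to give percent inhibition.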

[4] = NCI Yeast Anticancer Drug Screen. Data for the cln2 rad14 strain (AID 165);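 further: 0% = growth equal to vehicle treated cultures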; settings: S. cerevisiae cln2 rad14 strain, at 50.0 µM, active compounds read high
In short: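 Growth inhibition, relative to vehicle-treated controls, is the read-out. The test organism is a yeast strain with defined genetic alterations, cln2 rad14.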

[5] = NCI Yeast Anticancer Drug Screen. Data for the bub3 strain (AID 167); settings: S. cerevisiae bub3 mutant strain, at 50.0 µM, active compounds read high
In short: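 In this screen, a yeast mutant lacking normal mitotic checkpoint function is challenged with compound. Relative growth versus vehicle gives the inhibition value.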

[6] = NCI Yeast Anticancer Drug Screen. Data for the mlh1 rad18 strain (AID 175); settings: S. cerevisiae mlh1 rad18 strain growth inhibition; at 50.0 µM; active compounds read high
In short: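 Cells of a genetically altered yeast strain, deficient in DNA damage repair, were treated with compound. Their growth was then compared with that of vehicle-treated cultures to give inhibition.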

Structure (SMILES)	growth inhibition [1]	growth inhibition [2]	growth inhibition [3]	growth inhibition [4]	growth inhibition [5]	growth inhibition [6]
O=C1/C(=C/c2ccc3c(c2)CCC3)Cc2cc3c(cc21)CCC3	-10%	11.7%	-23.4%	21.4%	-1.15%	4.75%
C=C1CC(CCCCCCC2CC(=C)C(=O)O2)OC1=O (stereo not given)	11.2%	1.05%	-0.35%	2.3%	25.4%	-25.9%
N#CCCN(CCC#N)c1ccc(/C=C2/C=C(c3ccccc3)OC2=O)cc1	22.4%	-0.25%	19.1%	7.75%	-5.85%	11.3%
CN(C)C1Cc2ccccc2C1OC(=O)c1ccccc1 (stereo not given)	27%	20.2%	11%	22.1%	14.6%	37.1%
CC(=O)Oc1cc(N(C)C)ccc1SC(Cl)(Cl)Cl	-14.7%	-17.9%	-12.1%	-61.6%	22.6%	-25.6%
CC1CCCCN1P(N1CCCCC1C)N1CCCCC1C (stereo not given)	36.4%	20.4%	29%	25.6%	23.4%	33.5%
CC(=O)Nc1ccc2ccccc2c1SC1CC(=O)N(c2ccccc2)C1=O (stereo not given)	-24.1%	-3%	-26.2%	-23.4%	-15.8%	-20.6%
CCCSc1ncnc2c1ncn2COC(=O)NC	15.1%	-11.4%	5.2%	5.15%	11.3%	-2.8%
CS(=O)(=O)c1nc(Cl)c2[nH]c(Cl)nc2n1	16.9%	-19.5%	5.35%	-11.3%	12.2%	22%
Cc1cn(C(=O)NC23CC4CC(CC(C4)C2)C3)c(=O)[nH]c1=O	14.8%	1.6%	11.1%	9.65%	10.9%	82.2% (active)
NC(=S)N/N=c1\cc(C(=O)Nc2ccc([N+](=O)[O-])cc2[N+](=O)[O-])oc2ccccc12	19.1%	26.3%	16.1%	-6%	22.9%	28%
CC(=O)SC1CS(=O)(=O)CC1SC(C)=O (stereo not given)	60.8%	52.9%	59%	40.2%	44.5%	63.5%
C[C@@H]1C(N2CCCC2)=CC(=O)OC1c1ccccc1 (stereo not given in full)	-3.65%	-11.1%	11.3%	-6.4%	-1.3%	1.95%
CCCCCCCCCCCCCCCCCCCOc1ccc(OCCCCCCCC)cc1	40.8%	-11.8%	17.6%	-11.2%	3.4%	3%
COC(=O)C1(C2CCc3cc(OC)ccc3C2=O)NC(=S)NC(=O)C1C#N (stereo not given)	-2.8%	-4.45%	-18.2%	-4.05%	-21.1%	-6.65%
Cc1ccc(/C=N/NS(=O)(=O)c2ccccc2)cc1	18.4%	13.8%	15.6%	-16.7%	12.1%	24.9%
CCOc1ccccc1/C=C/C(=O)O	4.6%	-9.7%	-11.8%	-19%	-22.1%	-21.4%
CC1C2CC(C3(C)OCCO3)CCC2(C)CCC12OCCO2 (stereo not given)	1.65%	16.9%	3.15%	11.5%	2.9%	5.4%
O=[N+]([O-])c1ccc(Oc2ccc(Cl)cc2)cc1	16.9%	-11.8%	14.6%	2.1%	-18.9%	21.8%
CCN=NNc1ccc(C#N)cc1	6.4%	2.15%	-0.25%	6.1%	16.9%	0.55%
